# According to PubChem BioAssay (EPA / NIEHS):
# Records with an inconclusive call do not appear. The source made the active and inactive calls. Rule for the calls, unless noted: active = hit-call score of the fitted dose curve at least 0.9, where 1 is the maximum; inconclusive = response in the unintended direction; inactive = score below 0.9.
# How the values were obtained:
# [1] = read-out: solute carrier (SLC22A6), SLC22A6 (gene 9356); assay: LTEA_HepaRG_SLC22A6: Life Technologies and Expression Analysis (LTEA) Assay for solute carrier (SLC22A6) using HepaRG (AID 2283653; active = hit-call score of the fitted dose curve at least 0.9, where 1 is the maximum; inactive = score below 0.9); settings: mRNA level, 48 h; actives raise or lower the signal
# Outline: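 SLC22A6 transcript was measured by TaqMan qRT-PCR, normalized to three housekeeping genes, after 48 h duplicate exposure of HepaRG cells (100 uM top, half-log steps, 0.5% DMSO); bidirectional fit against vehicle.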
# [2] = Tanguay_ZF_120hpf_SWIM_legacy: (Legacy) Oregon State University Tanguay Lab 120 Hour Post-fertilization zebrafish Assay for Swim Bladder Malformation (AID 2283654);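 note: swim bladder malformation in each larva scored yes or no under brightfield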
# Outline: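 Static waterborne exposure of single dechorionated Tropical 5D zebrafish embryos, 6–120 hpf, 28C, 0.64% DMSO final. Read-out: swim bladder malformation, present/absent, relative to DMSO negative control; trimethyltin chloride 5uM served as positive control.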
# [3] = Tanguay_ZF_120hpf_TRUN_legacy: (Legacy) Oregon State University Tanguay Lab 120 Hour Post-fertilization zebrafish Assay for Truncated Body (AID 2283655)
# Outline: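 Binary presence/absence of truncated body is recorded at 120 hpf by brightfield, with non-mortality endpoints skipped after death. Exposure is static from 6 hpf in sealed dark plates at 28C, using dechorionated wild-type zebrafish, 0.64% DMSO.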
# [4] = Tanguay_ZF_120hpf_NC_legacy: (Legacy) Oregon State University Tanguay Lab 120 Hour Post-fertilization zebrafish Assay for Notochord and Tail Malformation (AID 2283656)
# Outline: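 Binary scoring of notochord distortion by brightfield microscopy; embryos dying were not scored. Wild-type Tropical 5D embryos, chorion removed, exposed singly and statically from 6 to 120 hpf, 28C, sealed, 0.64% DMSO.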
# [5] = read-out: solute carrier (SLC10A1), SLC10A1 (gene 6554); assay: LTEA_HepaRG_SLC10A1: Life Technologies and Expression Analysis (LTEA) Assay for solute carrier (SLC10A1) using HepaRG (AID 2283657; active = hit-call score of the fitted dose curve at least 0.9, where 1 is the maximum; inactive = score below 0.9); settings: mRNA level, 48 h; actives raise or lower the signal
# Outline: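 Cryopreserved HepaRG cells are thawed, plated and cultured 48 h; medium is then switched to serum-free induction medium and chemicals added (8 points, max 100 uM, 0.5% DMSO). After 48 h, RNA is isolated and SLC10A1 quantified by qRT-PCR.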
# [6] = read-out: matrix metalloproteinase-1 (MMP1), MMP1 (gene 4312); assay: LTEA_HepaRG_MMP1: Life Technologies and Expression Analysis (LTEA) Assay for matrix metalloproteinase-1 (MMP1) using HepaRG (AID 2283658; active = hit-call score of the fitted dose curve at least 0.9, where 1 is the maximum; inactive = score below 0.9); settings: mRNA level, 48 h; actives raise or lower the signal
# Outline: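 qRT-PCR (TaqMan, Fluidigm arrays) of MMP1 transcript, normalized against three housekeeping genes and fitted in both directions relative to 0.5% DMSO vehicle. Human HepaRG cultures received duplicate 48 h exposures across 8 points, highest 100 uM with half-log steps.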
# [7] = Tanguay_ZF_120hpf_TR_legacy: (Legacy) Oregon State University Tanguay Lab 120 Hour Post-fertilization zebrafish Assay for Touch Response (AID 2283667)
# Outline: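 Readout is presence or absence of touch response in 120 hpf zebrafish larvae, assessed by brightfield observation after continuous static exposure at 28C. Final vehicle was 0.64% (vol/vol) DMSO.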
# [8] = read-out: Cytochrome P450 (CYP24A1_1), CYP24A1 (gene 1591); assay: LTEA_HepaRG_CYP24A1_1: Life Technologies and Expression Analysis (LTEA) Assay for Cytochrome P450 (CYP24A1_1) using HepaRG (AID 2283671; active = hit-call score of the fitted dose curve at least 0.9, where 1 is the maximum; inactive = score below 0.9); settings: mRNA level, 48 h; actives raise or lower the signal
# Outline: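 Cultures of human HepaRG were treated in duplicate for 48 h (0.5% DMSO vehicle, highest dose 100 uM). CYP24A1 mRNA by qRT-PCR, normalized to ACTB, GAPDH, POLR2A.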
# [9] = CCTE_Padilla_ZF_144hpf_TERATOSCORE: (Legacy) CCTE's 144 Hour Post-fertilization zebrafish Assay Teratoscore, Padilla Lab (AID 2283679; active = hit-call score of the fitted dose curve at least 0.9, where 1 is the maximum; inactive = score below 0.9;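 for AC50: zebrafish embryos with chorions exposed by immersion from 6-8 hpf to 5 dpf with daily renewal; teratogenicity score from eye scoring of death hatching and malformations at 144 hpf; higher score means more developmental defects relative to DMSO baseline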)
# Outline: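 Larvae scored by eye at 144 hpf for death, hatching and malformations after a day in clean Hanks'. Before that, daily-renewed exposure at 80 uM (0.4% DMSO, 26C) from roughly 6-8 hpf through 5 dpf, 4 embryos per chemical.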
# [10] = Tanguay_ZF_120hpf_ActivityScore_legacy: (Legacy) Oregon State University Tanguay Lab 120 Hour Post-fertilization zebrafish Assay Score for Activity (AID 2283742);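 for AC50: dechorionated Tropical 5D wild-type zebrafish embryos held singly per well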
# Outline: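 In this whole-embryo screen, dechorionated zebrafish were exposed from 6 hpf until 120 hpf at 28C under a 0.64% DMSO vehicle. Developmental malformations and death were recorded by brightfield microscopy as binary endpoints.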
# [11] = tested on: Thyroperoxidase (TPO), gene 54314; assay: CCTE_Simmons_AUR_rTPO: CCTE's Amplex UltraRed Assay for Thyroperoxidase (TPO) Inhibition, Simmons Lab (AID 2283662);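 for AC50: potency for loss of signal meaning inhibition of peroxidase activity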
# Outline: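 Cell-free peroxidase activity assay using rat thyroid gland microsomes with excess H2O2 (300 uM) and 25 uM Amplex UltraRed. Compounds tested from 5 nM to 87.5 uM; fluorescence measured after 30 min at 37C, analysed relative to DMSO baseline.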
# [12] = CCTE_Simmons_CellTiterGLO_HEK293T: Viability Assessment in CCTE's Assays for Thyroperoxidase (TPO) Inhibition, Simmons Lab (AID 2283665);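 for AC50: cells exposed to compound for 24 h before readout; actives reduce ATP signal below DMSO vehicle meaning cytotoxicity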
# Outline: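 Luciferase-coupled ATP content after 24 h exposure gives viability; 8-point series from 5 nM to 87.5 uM final in 0.5% DMSO. Human HEK293T cells, 1% FBS medium, three biological replicates, dichlone positive control.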
# [13] = STM_H9_OrnithineISnorm_perc: Stemina devTOX quickPredict H9 human embryonic stem cell (hESC)-based Assay for Ornithine (ORN) Metabolite Biomarker, Normalized (AID 2283712; active = hit-call score of the fitted dose curve at least 0.9, where 1 is the maximum; inactive = score below 0.9;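 note: ornithine released into spent medium during last day measured by mass spectrometry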)
# Outline: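 Ornithine in spent medium from the last 24 h of a 72 h exposure, deproteinised and quantified by UPLC-HRMS against an isotope-labelled internal standard, expressed relative to 0.1% DMSO. Pluripotent H9 cells; compound refreshed every 24 h.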
# [14] = STM_H9_CystineISnorm_perc: Stemina devTOX quickPredict H9 human embryonic stem cell (hESC)-based Assay for Cystine (CYSS) Metabolite Biomarker, Normalized (AID 2283713; active = hit-call score of the fitted dose curve at least 0.9, where 1 is the maximum; inactive = score below 0.9)
# Outline: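 Cystine in spent media from the last 24 h of a 72 h H9 hESC exposure (daily re-dosing), measured by UPLC-HRMS. Values normalized to isotopic internal standard, then to 0.1% DMSO; viability via CellTiter-Fluor.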
# [15] = STM_H9_OrnCyssISnorm_ratio: Stemina devTOX quickPredict H9 human embryonic stem cell (hESC)-based Assay for Ornithine (ORN):Cystine (CYSS) Ratio (AID 2283714)
# Outline: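 H9 hESC, 72h, q24h re-dose; last-day media → acetonitrile deproteinization → UPLC-HRMS. ORN:CYSS ratio from isotope-normalized EIC areas, vs 0.1% DMSO; MTX references on each plate.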
# [16] = CEETOX_H295R_MTT_cell_viability: Viability Assessment in the CeeTox HT-H295R MTT Assay (AID 2283718; active = hit-call score of the fitted dose curve at least 0.9, where 1 is the maximum; inactive = score below 0.9;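 for AC50: curve fitted both ways so AC50 may mark viability loss or gain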)
# Outline: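 H295R cells prestimulated 48 h with 10 uM forskolin, then exposed 48 h to test chemical (0.1% DMSO final). Viability by MTT (0.5 mg/ml, 4 h, 37 C), absorbance 570/650 nm; percent change versus DMSO, bidirectional fit.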
# [17] = ArunA_CellTiter_hNC: Viability Assessment in the ArunA Biomedical's Oris Neural Crest (hNC) Cell Migration Assay (AID 2283752)
# Outline: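 After a 72 h chemical exposure, viability of hNC cells is read with CellTiter Aqueous One and fitted as signal loss relative to DMSO. Cells were seeded at 60,000/well on Matrigel and cultured 16 h at 37 C beforehand.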
# [18] = ArunA_CellTiter_hNP: Viability Assessment in the ArunA Biomedical's Oris Neural Crest (hNC) Cell Migration Assay (AID 2283753)
# Outline: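 Viability read with CellTiter 96 Aqueous One after 72 h chemical exposure of human hNP1 neuroprogenitors, which were plated on Matrigel in LIF/bFGF medium 16 h beforehand. Endpoint fitted in positive direction relative to DMSO.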
# [19] = read-out: kallikrein-3 (KLK3), KLK3 (gene 354); assay: LTEA_HepaRG_KLK3: Life Technologies and Expression Analysis (LTEA) Assay for kallikrein-3 (KLK3) using HepaRG (AID 2283652; active = hit-call score of the fitted dose curve at least 0.9, where 1 is the maximum; inactive = score below 0.9); settings: mRNA level, 48 h; actives raise or lower the signal
# Outline: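 KLK3 transcript levels were measured by TaqMan qRT-PCR with normalisation to three housekeeping genes. HepaRG cultures received chemicals for 48 h at up to 100 uM (half-log, 8 points, 0.5% DMSO vehicle), fitted in both directions against DMSO.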
compound,measurement,setting,value
CCN(CC)C(=O)c1cc(S(=O)(=O)Cc2ccccc2)c(N2CCC(c3ccccc3)CC2)cc1N(CC)CCN(C)C,outcome,[1],inactive
same,outcome,[2],inactive
same,outcome,[3],inactive
same,outcome,[4],inactive
same,outcome,[5],inactive
same,outcome,[6],inactive
same,outcome,[7],inactive
same,outcome,[8],inactive
same,AC50,[9],20.7 µM (active)
same,AC50,[10],17.2 µM (active)
O=C(Nc1ccc(Cl)cc1)Nc1ccc(Cl)c(Cl)c1,outcome,[2],inactive
same,outcome,[3],inactive
same,outcome,[4],inactive
same,AC50,[11],18.9 µM (active)
same,AC50,[12],1.73 µM (active)
same,outcome,[7],inactive
same,AC50,[13],0.000976 µM (active)
same,outcome,[14],inactive
same,outcome,[15],inactive
same,outcome,[16],inactive
same,outcome,[10],inactive
same,outcome,[17],inactive
same,AC50,[18],25.9 µM (active)
Cc1oc2c(NC(=O)c3c(Cl)cccc3Cl)cccc2c1C(C)(C)O,outcome,[2],inactive
same,outcome,[3],inactive
same,outcome,[4],inactive
same,outcome,[7],inactive
same,AC50,[9],8.93 µM (active)
same,outcome,[16],inactive
same,AC50,[10],45.5 µM (active)
c1ccc2n[nH]nc2c1,outcome,[2],inactive
same,outcome,[3],inactive
same,outcome,[4],inactive
same,outcome,[7],inactive
same,outcome,[9],inactive
same,outcome,[10],inactive
Cc1cc(F)ccc1-c1cc(N2CC[C@@H](O)[C@H]2CO)ncc1N(C)C(=O)C(C)(C)c1cc(C(F)(F)F)cc(C(F)(F)F)c1,outcome,[2],inactive
same,outcome,[3],inactive
same,outcome,[4],inactive
same,outcome,[7],inactive
same,outcome,[10],inactive
NC(=O)c1nc(-c2cccc(-c3cc(F)ccc3OCC(F)(F)C(F)(F)F)c2)n[nH]1,AC50,[2],26.4 µM (active)
same,AC50,[3],27 µM (active)
same,outcome,[4],inactive
same,AC50,[7],26.6 µM (active)
same,AC50,[9],1.08 µM (active)
same,outcome,[13],inactive
same,AC50,[14],3.59 µM (active)
same,AC50,[15],3.99 µM (active)
same,outcome,[16],inactive
same,AC50,[10],30.9 µM (active)
Cc1cn([C@H]2C[C@H](N=[N+]=[N-])[C@@H](CO)O2)c(=O)[nH]c1=O,outcome,[2],inactive
same,outcome,[3],inactive
same,outcome,[4],inactive
same,outcome,[7],inactive
same,outcome,[13],inactive
same,AC50,[14],2.32 µM (active)
same,AC50,[15],4.02 µM (active)
same,outcome,[10],inactive
CC(C)(C)c1csc(-c2cc3cc(OCc4ccccc4CC(=O)O)ccc3o2)n1,outcome,[19],inactive
same,outcome,[1],inactive
same,outcome,[2],inactive
same,outcome,[3],inactive
same,outcome,[4],inactive
same,AC50,[5],24.4 µM (active)
same,outcome,[6],inactive
same,AC50,[11],43.8 µM (active)
same,AC50,[12],22.4 µM (active)
same,outcome,[7],inactive
same,outcome,[8],inactive
same,AC50,[10],27.1 µM (active)
NCc1cccc(C2CCN(C(=O)c3ccc(C#Cc4ccccc4F)o3)CC2)c1,outcome,[2],inactive
same,outcome,[3],inactive
same,outcome,[4],inactive
same,outcome,[11],inactive
same,AC50,[12],9.98 µM (active)
same,outcome,[7],inactive
same,AC50,[10],31.6 µM (active)
C[C@]12CC[C@@H]3c4ccc(O)cc4CC[C@H]3[C@@H]1CC[C@H]2O,outcome,[1],inactive
same,outcome,[2],inactive
same,outcome,[3],inactive
same,outcome,[4],inactive
same,AC50,[5],72.6 µM (active)
same,outcome,[6],inactive
same,AC50,[11],4.06 µM (active)
same,outcome,[12],inactive
same,outcome,[7],inactive
same,outcome,[8],inactive
same,outcome,[16],inactive
same,outcome,[10],inactive
O=C1c2ccccc2C(=O)N1CCc1noc(-c2ccc(CN3CCCCCC3)s2)n1,outcome,[19],inactive
same,outcome,[1],inactive
same,outcome,[2],inactive
same,outcome,[3],inactive
same,outcome,[4],inactive
same,AC50,[5],11.1 µM (active)
same,outcome,[6],inactive
same,outcome,[7],inactive
same,outcome,[8],inactive
same,outcome,[16],inactive
same,outcome,[10],inactive
Cc1cc2c(cc1C(F)(F)F)N(C(=O)Nc1ccc(Oc3cccnc3C)nc1)CC2,outcome,[2],inactive
same,outcome,[3],inactive
same,outcome,[4],inactive
same,outcome,[7],inactive
same,outcome,[16],inactive
same,outcome,[10],inactive
O=C1CCC(C2CCCCC2)CC1,outcome,[2],inactive
same,outcome,[3],inactive
same,outcome,[4],inactive
same,outcome,[11],inactive
same,AC50,[12],43.8 µM (active)
same,outcome,[7],inactive
same,AC50,[9],60.4 µM (active)
same,outcome,[10],inactive
O=c1c(-c2ccc(O)cc2)coc2cc(O)cc(O)c12,outcome,[2],inactive
same,outcome,[3],inactive
same,outcome,[4],inactive
same,AC50,[11],3.6 µM (active)
same,outcome,[7],inactive
same,AC50,[9],24.5 µM (active)
same,AC50,[13],48.8 µM (active)
same,AC50,[14],71.6 µM (active)
same,AC50,[15],73.7 µM (active)
same,AC50,[16],28.7 µM (active)
same,AC50,[10],20 µM (active)
COc1cc(C(=O)NC2CCN(C)CC2)ccc1Nc1ncc2c(n1)N(C1CCCC1)CC(F)(F)C(=O)N2C,outcome,[2],inactive
same,AC50,[3],31 µM (active)
same,AC50,[4],33 µM (active)
same,AC50,[11],40.7 µM (active)
same,AC50,[12],15.3 µM (active)
same,AC50,[7],36.1 µM (active)
same,AC50,[13],0.0393 µM (active)
same,AC50,[14],0.0284 µM (active)
same,AC50,[15],0.0311 µM (active)
same,AC50,[10],40 µM (active)
